HNF4A DNA FP: change in binding of human HNF4 alpha to DNA; HNF4a-FITC DNA binding, fluorescence polarization, 1 h; activity change, % at 10 µM; 0.3% of 360,000 active; in the data active = activity change above about 30%, passing the limit was not always enough
PHOSPHO1 block: blocks human PHOSPHO1 phosphatase activity | Q8TCT1 | 1.1% of 290,000 active | recombinant PHOSPHO1, absorbance phosphatase assay | inhibition, % at 13.3 µM | AID 1565; in the data active = inhibition above about 60%
Target sequence (Q8TCT1 whole entry, looked up): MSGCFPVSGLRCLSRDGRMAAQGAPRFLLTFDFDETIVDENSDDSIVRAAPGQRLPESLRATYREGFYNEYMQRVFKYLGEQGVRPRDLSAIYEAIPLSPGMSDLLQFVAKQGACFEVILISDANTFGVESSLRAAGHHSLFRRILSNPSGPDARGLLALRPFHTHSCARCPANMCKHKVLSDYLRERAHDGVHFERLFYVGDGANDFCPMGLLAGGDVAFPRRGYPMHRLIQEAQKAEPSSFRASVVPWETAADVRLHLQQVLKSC
Fh CTSL1 inh: counter-screen for PFM18AAP inhibitors: inhibitors of F. hepatica cathepsin L1; inhibition, % at 5.96 µM; AID 1906; 0.49% of 300,000 active; recombinant F. hepatica cathepsin L1, Z-Leu-Arg-MCA fluorescence;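 active = inhibition above the mean of all tested compounds plus 3 SD, set per screening campaign, cut at about 17% in these data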;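 also: 0% = plate median of test compound wells and 100% = 1 µM Z-Phe-Ala-diazomethylketone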
Rpn11 block: inhibitors of human proteasome Rpn11; O00487; AID 588493; human 26S proteasome, Ub4-pepOG fluorescence polarization; 20S core pre-blocked with epoxomicin; inhibition, % at 20 µM; 0.59% of 360,000 active;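 active = inhibition at 20 µM, scaled to each plate's controls, above about 33%, limit read from the data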
Target sequence (O00487 whole entry, looked up): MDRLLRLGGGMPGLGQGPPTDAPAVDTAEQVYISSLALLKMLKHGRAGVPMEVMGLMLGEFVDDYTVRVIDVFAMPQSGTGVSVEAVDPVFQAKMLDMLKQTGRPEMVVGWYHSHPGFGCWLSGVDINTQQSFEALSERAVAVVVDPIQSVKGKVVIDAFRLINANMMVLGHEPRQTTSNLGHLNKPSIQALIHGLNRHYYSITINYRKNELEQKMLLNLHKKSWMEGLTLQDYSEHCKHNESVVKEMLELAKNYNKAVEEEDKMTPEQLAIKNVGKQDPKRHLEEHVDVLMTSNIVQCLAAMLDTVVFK
TPT1 inhibitor: blocks Candida albicans tRNA 2'-phosphotransferase; 0.81% of 300,000 active; AID 1962; inhibition, % at 5 µM; recombinant caTPT1, FP RNA substrate dephosphorylation;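 active = inhibition above the mean of all tested compounds plus 3 SD, set per screening campaign, cut at about 24% in these data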;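 also: plate controls were DMSO alone for no effect and ferristatin control at 100 nM for full effect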
NRP1-CendR mod: modulators of CendR peptide binding to human neuropilin-1 | inhibition, % at 25 µM | O14786 | 0.85% of 360,000 active | FAM-RPARPAR peptide binding to NRP-1, fluorescence polarization | AID 602438;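 active = inhibition or corrected inhibition above about 18%, plus a signal ratio from 0.5 to 1.5, limit read from the data, passing the limit was not always enough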
* = called active by the depositor; x = no result shown. The list is not random: actives were taken first. Their share in the collection is about 3.3%.

SMILES | HNF4A DNA FP | PHOSPHO1 block | Fh CTSL1 inh | Rpn11 block | TPT1 inhibitor | NRP1-CendR mod
CCOC(=O)Cc1cc(=O)[nH]c(/N=C(\N)Nc2ccc(C)c(C)c2)n1 | -3 | 34 | 0 | 1 | -3 | 2
O=C(CN1C(=O)C2CCCCC2C1=O)Nc1nc(-c2ccccn2)cs1 (centres undefined) | -6 | 71* | -2 | 8 | -6 | -4
CCCCNC(=O)OC(C)CNC(=O)Oc1cccc(C)c1 (centres undefined) | 3 | -23 | 26* | 0 | 2 | 10
CC(=O)NC(C)c1ccc(C(=O)CSc2nnc(C3CC3)n2C2CC2)cc1 (centres undefined) | 3 | x | x | 3 | x | -11
CC(C)n1c(=N)c(C(=O)NCCc2ccccc2)cc2c(=O)n3ccccc3nc21 | -4 | 63* | 3 | -1 | 6 | -18
CC(Sc1nnc(-c2cccnc2)n1N)C(=O)NCCC1=CCCCC1 (centres undefined) | 4 | x | x | -9 | x | -2
CC[N+](CC)(CC)CC(=O)Nc1c(C)cccc1C | 0 | x | 21* | 1 | 2 | -18
COCCN(C(=O)CNC(=O)c1cccs1)C(C(=O)NC1CCCC1)c1cccs1 (centres undefined) | 0 | 30 | -2 | 8 | -3 | 19*
CCOC(=O)[C@@H]1[C@H]2COc3cc(OC)ccc3[C@@H]2N2C(=O)N(c3ccc(Cl)cc3)C(=O)[C@]12C | 3 | x | 3 | 2 | -4 | 9
COc1ccccc1CNC(=O)C1CCN(S(=O)(=O)c2cccc([N+](=O)[O-])c2)CC1 | -1 | 31 | 1 | 8 | -1 | 5
CCC(c1nnnn1C1CCCCC1)N(Cc1ccco1)Cc1cc2ccc(OC)cc2[nH]c1=O (centres undefined) | 1 | -56 | x | -13 | x | 29*
COc1cc2nc(C(C)(C)C)oc(=O)c2cc1OC | -1 | 12 | 0 | -1 | -1 | -5
CCOc1ccc(C(=O)NC2CCN(C(=S)Nc3ccccc3C)CC2)cc1 | 6 | 33 | -2 | 0 | 0 | -3
C=CCN1CN(S(=O)(=O)c2cccc(Cl)c2)c2nc3ccccc3nc21 | 9 | 18 | 17* | 8 | -2 | -7
Cc1c(C(=O)NN2CCN(C)CC2)cccc1[N+](=O)[O-] | -6 | 60* | 2 | 0 | -3 | 10
COC(=O)c1c(NC(=O)CN2CCC3(O)CCCCC3C2c2ccc(F)cc2)sc(C)c1C (centres undefined) | -2 | 12 | 5 | 6 | 1 | -5
CCCN1C(=O)/C(=C/c2ccc(OCC(=O)OCC)cc2)NC1=S | 1 | -1 | x | -1 | x | 12
CCCCNC(=O)Nc1nc(SCC(=O)OCC)n[nH]1 | 1 | 30 | 1 | 0 | 0 | -3
O=C(NNc1ncnc2c1cnn2-c1ccc(F)cc1)c1ccco1 | 4 | 53 | -1 | 4 | -2 | 29*
COc1cc2ccc(CC(N)=O)cc2cc1OC | 7 | x | x | 11 | x | 37*
COc1ccc(C)cc1NC(=O)c1cc2ccccc2o1 | 1 | 16 | 33* | -1 | 0 | 2
Cc1cc(Cl)ccc1OCC(=O)NNC(=O)C1CCCO1 (centres undefined) | -1 | -11 | -17 | -10 | 2 | 25*
O=C(O)c1cc(Nc2cc(Cl)c3nonc3c2[N+](=O)[O-])ccc1O | -4 | 14 | 5 | 5 | 1 | 25*
CCOc1ccc(C(=O)NCc2cccnc2)cc1[N+](=O)[O-] | 2 | 51 | 2 | -2 | 0 | 22*
NC(=O)C1C2CCC(C2)C1C(N)=O (centres undefined) | 0 | x | x | 0 | x | 1
SMILES | HNF4A DNA FP | PHOSPHO1 block | Fh CTSL1 inh | Rpn11 block | TPT1 inhibitor | NRP1-CendR mod
CCCCOc1ccc(-c2nc(=S)[nH][nH]2)cc1 | -1 | 80* | 2 | 6 | 3 | 0
Cc1[nH]c2ccccc2c1Cc1n[nH]c(=S)n1C | 0 | -16 | 0 | -7 | -2 | 7
CC(C)CC(NS(=O)(=O)c1ccccc1)C(=O)O (centres undefined) | -3 | -12 | -2 | 3 | -1 | 14
CCOC(=O)C(NC(C)=O)C(=O)Nc1ccc(C(C)(C)C)cc1 (centres undefined) | 3 | 30 | -2 | 1 | -2 | 2
Cc1cc(C)cc(NC(=S)Nc2cccc3ccccc23)c1 | 6 | -1 | 0 | 9 | -3 | 10
CN(CC(=O)Nc1ccc(Cl)c(C(F)(F)F)c1)C(=O)CC1Sc2ccccc2NC1=O (centres undefined) | 0 | 38 | 3 | 1 | -1 | 2
Cc1ccc(NC(=S)C2=C(O)c3sccc3N(C)S2(=O)=O)cc1 | 0 | 76* | 7 | 6 | 2 | -28
N#Cc1cccc(C(c2nnnn2C2CCCC2)N2CCCCCC2)c1 (centres undefined) | 6 | 62* | 1 | -4 | -5 | -5
CSC(=NC#N)N1CCN(c2cccc(Cl)c2)CC1 | 0 | 16 | -3 | 0 | -2 | -2
CCC(=O)Nc1ccc(-c2nnc(SCC(=O)Nc3nccs3)n2C)cc1 | 3 | 103* | -1 | -1 | -4 | -4
Cc1ccc(N2C=Nc3ccc(C)c4nc(C)cc2c34)cc1 | -10 | 15 | 1 | -33 | -5 | 12
O=C(/C=C/c1ccc(-c2ccccc2[N+](=O)[O-])o1)c1ccco1 | -15 | -4 | 9 | -16 | 1 | 28*
CCOc1ccc(/C=N/OCC(=O)Nc2ccc3c(c2)OCO3)cc1 | 4 | -10 | -4 | 2 | 1 | 32*
Cc1ccc(NS(=O)(=O)c2ccc3c(c2)n(C)c(=O)n3C)cc1C | 3 | 52 | 18* | -6 | 0 | -25
Cc1c(C)c2ccc(OCC(=O)NCCc3c[nH]c4ccccc34)cc2oc1=O | 0 | x | x | 6 | x | -5
CCOC(=O)CN1NC2(CCCCC2)NC1=S | 3 | 100* | 4 | -1 | 0 | 10
CCOc1ccc(NC(=O)CN(c2ccc([N+](=O)[O-])cc2)S(=O)(=O)c2ccccc2)cc1 | 1 | 4 | 5 | -6 | -5 | -1
Cn1c(SCc2cc(=O)n3cc(Br)ccc3n2)nnc1C1COc2ccccc2O1 (centres undefined) | -8 | 73* | 1 | -16 | -1 | -17
C/C=C/Cn1c(Br)nc2c1c(=O)[nH]c(=O)n2C | -3 | 10 | -5 | 1 | -4 | 9
CCCc1ccc(C(=O)Cn2nc(C(=O)O)c3ccccc3c2=O)cc1 | -4 | 37 | -11 | -8 | -2 | 2
N#CCCN1CCN(CCC#N)CC1 | -2 | -42 | 0 | -2 | 0 | -9
Cc1cc(C(=O)Nc2ccc(S(=O)(=O)N3CCCC3)cc2)no1 | -1 | 62* | -5 | 3 | 0 | -6
CCC(C)(NC=O)C(=O)Nc1c(C)cccc1C (centres undefined) | -3 | 32 | 0 | -4 | 5 | 26*
COCCNC(=O)/C(C#N)=C/c1cc(C)n(-c2ccc(C)cc2)c1C | -3 | 40 | 7 | -7 | -5 | 27*
